Our source for the Potency values is PubChem BioAssay (NCATS).

Values joined by “and” are separate entries in the source; they are usually repeats but may differ in a detail not shown here. Identical values can stand only once. A number with no mark means an inactive call. Inconclusive results are not listed. Where a call stands in place of a potency, no number is given. Active and inactive are the calls of the source. Unless noted, calls follow the shape of the dose curve; as a rule, active = well fitted curve in the direction sought with a large enough effect; inconclusive = small, poorly fitted or top-dose-only effect, or another doubt; inactive = no such curve, though single readings can be large; an effect the other way counts as inactive or inconclusive. A value given as a limit tells only on which side of the number the result lay.

The target in assay [1] is 3',5'-cyclic-AMP phosphodiesterase 4B (Homo sapiens) (UniProt Q07343). In words: qHTS Assay for Inhibitors of PDE-IV (AID 607; active = well fitted activation curve with a large enough effect in the main read-out, with a control signal flat, not every such curve was filed as active). An outline of the steps:
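HEK293 ACTOne cells with CNG channel (1000/well), endogenous PDE4; membrane potential dye, compounds up to 22.9 uM final. Fluorescence Ex 535/Em 590; RO 20-1724 (100 uM final) as reference.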
For orientation: In qHTS, concentration-response curves come from the screen itself.

The target in assay [2] is Glucocorticoid receptor (Homo sapiens) (UniProt P04150). Briefly: GR-EFC Redistribution (AID 451; calls by dose curve; also: potency is read from the fitted curve at half-maximal effect). Particulars: CHO-K1 GR-EFC translocation, beta-gal luminescence, 2 h. An outline of the steps:
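CHO-K1 cells stably expressing nuclear-localized β-gal enzyme acceptor and GR fused C-terminally to the enzyme donor fragment; ligand-driven nuclear translocation restores β-gal by complementation. Compounds titrated up to 46 uM final, 2 h at 37 °C; luminescence read.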

The target of assay [3] is Cytochrome P450 3A4 (Homo sapiens) (UniProt P08684). Briefly: qHTS Assay for Inhibitors and Substrates of Cytochrome P450 3A4 (AID 884). Also: nearly all actives have a fitted effect of over 50% in size. Also: potency is read from the fitted curve at half-maximal effect. An outline of the steps: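 Luminescent readout of luciferin produced by CYP3A4 (20 nM) dealkylation of Luciferin-PPXE, 25 uM (its KM). NADPH-driven reaction ran 60 min at RT after 10 min compound preincubation; data scaled to 57 uM ketoconazole as 100% inhibition.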

The target of assay [4] is DNA dC->dU-editing enzyme APOBEC-3G (Homo sapiens) (UniProt Q9HC16). Briefly: qHTS for inhibitors of Vif-A3G interactions: Validation (AID 588379). An outline of the steps:
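Yellow fluorescence (Ex 488, Em 500-530) of Vif-coexpressing HeLa A3G-eYFP cells, scanned by Acumen cytometer, reports blocked A3G degradation. Cells plated at 700/well overnight at 37 deg C before compound addition, then a further overnight compound incubation at 37 deg C.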

Assay [5] in a line: ZIKV-mCherry secondary qHTS for Zika virus inhibitors (AID 1347158). Also: top concentration of the series differs between compounds. An outline of the steps: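 Compounds were tested in Vero monkey kidney cells infected with recombinant mCherry-expressing Zika virus at MOI 1 for 48-72 h at 37 °C. Fixed cells were nuclear-stained and imaged, and infection rate was taken as the fraction of mCherry-positive cells.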
Assay [6] has as its system Zika virus NS2B-NS3 protease (linked). In words: 384 well plate NINDS AMC confirmatory qHTS for Zika virus inhibitors (AID 1347163). Also: nearly all actives have a fitted effect of over 50% in size. Also: potency is read from the fitted curve at half-maximal effect. An outline of the steps:
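Fluorescence at 355/460 nm was read after 25 minutes of cleavage of 30 microM Ac-VKTGKR-AMC at room temperature, in the dark. Before substrate addition, compounds (up to 1 mM final) sat ~15 minutes with 5, 30 or 60 nM linked protease. Signals were normalized to no-enzyme and no-inhibitor wells.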

The subject of assay [7] is Zika virus NS2B-NS3 protease (linked construct). Briefly: 384 well plate NINDS Rhodamine confirmatory qHTS for Zika virus inhibitors (AID 1347164). Also: nearly all actives have a fitted effect of over 65% in size. Also: potency is read from the fitted curve at half-maximal effect. In outline: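 Compounds are incubated about 15 minutes with linked protease (5, 30 or 60 nM final). Rhodamine 110-tagged Ac-LKRR substrate (10 microM final) is added and fluorescence measured after 25 minutes.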
The nature of assay [8]: Confirmatory screen NINDS Rhodamine qHTS for Zika virus inhibitors (AID 1347161).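 Also: purified Zika NS2B-NS3 protease with linked NS2B cofactor domain and Rhodamine110 peptide substrate; series mostly up to about 110 µM; nearly all actives have a fitted effect of over 60% in size.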 An outline of the steps: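 Kinetic fluorescence (Ex 480 nm, Em 540 nm) over 15 min with 1.5 microM Rhodamine110 peptide and 25 nM linked protease.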
In assay [9] the target is Glucocorticoid receptor (Homo sapiens) (UniProt P04150). In words: GR-GFP Redistribution (AID 450;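 active = compounds whose dose series gives a full or clear partial fitted curve of increased nuclear translocation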; also: potency is read from the fitted curve at half-maximal effect). Particulars: U2OS GR-GFP nuclear translocation, laser cytometry, 2 h.
Glucocorticoid receptor (Homo sapiens), sequence (P04150 whole entry, looked up, the tested form may be a part): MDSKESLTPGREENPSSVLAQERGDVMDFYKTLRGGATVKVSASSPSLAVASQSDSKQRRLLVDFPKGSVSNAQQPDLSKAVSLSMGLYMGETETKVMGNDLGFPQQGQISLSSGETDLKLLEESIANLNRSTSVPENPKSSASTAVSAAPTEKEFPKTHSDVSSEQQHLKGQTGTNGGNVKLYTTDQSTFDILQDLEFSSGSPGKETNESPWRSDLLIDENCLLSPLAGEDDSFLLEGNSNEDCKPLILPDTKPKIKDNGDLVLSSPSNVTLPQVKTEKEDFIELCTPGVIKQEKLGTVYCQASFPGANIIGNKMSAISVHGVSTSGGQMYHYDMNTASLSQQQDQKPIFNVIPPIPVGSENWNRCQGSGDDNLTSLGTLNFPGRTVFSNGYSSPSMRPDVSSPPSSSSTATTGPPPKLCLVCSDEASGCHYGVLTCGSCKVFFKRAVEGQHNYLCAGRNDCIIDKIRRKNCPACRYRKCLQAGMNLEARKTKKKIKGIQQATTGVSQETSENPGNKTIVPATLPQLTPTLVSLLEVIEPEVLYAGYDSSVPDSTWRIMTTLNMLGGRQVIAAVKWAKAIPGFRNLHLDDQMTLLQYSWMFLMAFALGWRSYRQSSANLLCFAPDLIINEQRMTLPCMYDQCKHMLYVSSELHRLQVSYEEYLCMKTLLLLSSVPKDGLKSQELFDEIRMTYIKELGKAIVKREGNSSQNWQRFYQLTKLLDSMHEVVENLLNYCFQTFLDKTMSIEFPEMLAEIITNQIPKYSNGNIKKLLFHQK

3',5'-cyclic-AMP phosphodiesterase 4B (Homo sapiens), sequence (Q07343 whole entry, looked up): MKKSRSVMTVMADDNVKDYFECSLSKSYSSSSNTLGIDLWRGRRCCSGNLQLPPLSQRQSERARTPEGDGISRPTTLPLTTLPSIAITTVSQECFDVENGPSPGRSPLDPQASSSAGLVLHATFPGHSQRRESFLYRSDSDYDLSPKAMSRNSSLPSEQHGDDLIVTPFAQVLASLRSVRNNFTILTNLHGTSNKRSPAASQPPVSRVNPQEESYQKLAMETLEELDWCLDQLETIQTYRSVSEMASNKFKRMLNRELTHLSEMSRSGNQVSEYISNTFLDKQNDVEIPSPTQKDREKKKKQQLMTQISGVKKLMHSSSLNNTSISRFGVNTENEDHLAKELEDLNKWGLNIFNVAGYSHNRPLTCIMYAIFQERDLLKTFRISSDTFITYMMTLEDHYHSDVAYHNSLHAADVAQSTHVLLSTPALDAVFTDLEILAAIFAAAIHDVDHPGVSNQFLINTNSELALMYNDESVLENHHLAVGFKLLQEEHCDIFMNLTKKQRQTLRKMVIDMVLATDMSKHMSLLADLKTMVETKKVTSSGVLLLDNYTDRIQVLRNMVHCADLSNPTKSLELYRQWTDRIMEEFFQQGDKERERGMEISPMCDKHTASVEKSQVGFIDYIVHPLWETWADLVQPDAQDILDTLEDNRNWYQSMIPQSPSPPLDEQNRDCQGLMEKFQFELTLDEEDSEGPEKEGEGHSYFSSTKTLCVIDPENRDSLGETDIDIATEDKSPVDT
Cytochrome P450 3A4 (Homo sapiens), sequence (P08684 whole entry, looked up): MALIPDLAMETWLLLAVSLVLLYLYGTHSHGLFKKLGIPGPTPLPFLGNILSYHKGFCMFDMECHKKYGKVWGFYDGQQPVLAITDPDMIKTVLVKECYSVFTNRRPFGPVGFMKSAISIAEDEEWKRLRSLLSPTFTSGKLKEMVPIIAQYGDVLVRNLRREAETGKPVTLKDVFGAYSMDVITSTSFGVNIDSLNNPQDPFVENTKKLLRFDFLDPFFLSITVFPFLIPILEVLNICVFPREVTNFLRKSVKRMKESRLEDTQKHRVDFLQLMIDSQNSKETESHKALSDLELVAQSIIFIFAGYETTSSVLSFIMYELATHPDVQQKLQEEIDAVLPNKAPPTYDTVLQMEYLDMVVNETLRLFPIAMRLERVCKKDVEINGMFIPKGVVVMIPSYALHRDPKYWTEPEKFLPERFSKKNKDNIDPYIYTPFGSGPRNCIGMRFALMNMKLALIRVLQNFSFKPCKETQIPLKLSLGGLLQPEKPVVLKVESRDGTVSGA
DNA dC->dU-editing enzyme APOBEC-3G (Homo sapiens), sequence (Q9HC16 whole entry, looked up): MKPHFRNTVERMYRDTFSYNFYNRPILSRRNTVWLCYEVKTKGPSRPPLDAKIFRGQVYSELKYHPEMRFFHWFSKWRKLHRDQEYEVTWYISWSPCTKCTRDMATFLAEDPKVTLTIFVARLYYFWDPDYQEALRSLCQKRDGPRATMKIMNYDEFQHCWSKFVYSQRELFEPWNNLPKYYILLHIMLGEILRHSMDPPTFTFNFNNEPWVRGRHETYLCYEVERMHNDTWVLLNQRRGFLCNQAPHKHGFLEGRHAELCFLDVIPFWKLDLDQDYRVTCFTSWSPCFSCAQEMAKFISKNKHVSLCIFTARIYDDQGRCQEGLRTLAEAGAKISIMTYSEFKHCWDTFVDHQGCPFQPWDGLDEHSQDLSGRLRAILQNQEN

For `O=C(O)c1c(Br)c(Br)c(Br)c(Br)c1C1c2ccc(O)cc2Oc2cc(O)ccc21`, the Potency entry in assay [1] was “inactive”.
As to `COc1cc(-c2ccc(N=Nc3ccc4c(S(=O)(=O)O)cc(S(=O)(=O)O)c(N)c4c3O)c(OC)c2)ccc1N=Nc1ccc2c(S(=O)(=O)O)cc(S(=O)(=O)O)c(N)c2c1O`, the Potency in [2] was > 20.6 µM and > 46 µM; in assay [3], 15.8 µM (active). For the same compound, in assay [1], the Potency result is “inactive”.
With `O=C(Nc1ccc(C(=O)Nc2ccc(C(=O)Nc3ccc(S(=O)(=O)O)c4cc(S(=O)(=O)O)cc(S(=O)(=O)O)c34)cc2)cc1)Nc1ccc(C(=O)Nc2ccc(C(=O)Nc3ccc(S(=O)(=O)O)c4cc(S(=O)(=O)O)cc(S(=O)(=O)O)c34)cc2)cc1`, the Potency in assay [2] was more than 46 µM. Further, in assay [4], the Potency entry was “inactive”.
As to `O=c1c(O)cc(C2Oc3cc(O)cc(O)c3CC2O)cc2c(C3Oc4cc(O)cc(O)c4CC3O)cc(O)c(O)c12` (stereo not given), the Potency in [3] is 15.8 µM (active).
For the compound `O=C(OCc1cc(=O)n2nc(C3CC3)sc2n1)c1ccc(NC(=O)c2ccccc2F)cc1`, the Potency entry in assay [5], in assay [6] and in assay [7] was “inactive” in each case.
Turning to `COc1ccc(OC)c(Nc2sc(C(=O)c3ccccc3)c(N)c2S(=O)(=O)c2ccccc2)c1`, the Potency result in [8] is “inactive”.
Same read-out and setting: under `COC(=O)c1ccccc1NC(=O)CSc1nc(-c2ccccc2)cc(C(F)(F)F)n1` stands “inactive”; under `O=C(Nc1ccccc1C(=O)OCc1cc(=O)n2nc(C3CC3)sc2n1)c1cccc(Cl)c1`, “inactive”; under `CC(C)c1ccc(Nc2sc(C(=O)c3ccccc3)c(N)c2S(=O)(=O)c2ccccc2)cc1`, “inactive”.
Regarding `O=C(Nc1cc(C(=O)Nc2ccc(S(=O)(=O)O)cc2S(=O)(=O)O)cc(C(=O)Nc2ccc(S(=O)(=O)O)cc2S(=O)(=O)O)c1)Nc1cc(C(=O)Nc2ccc(S(=O)(=O)O)cc2S(=O)(=O)O)cc(C(=O)Nc2ccc(S(=O)(=O)O)cc2S(=O)(=O)O)c1`, the Potency is more than 46 µM in [9]; more than 46 µM in assay [2]; 8.91 µM (active) and 7.08 µM (active) in assay [6]; 3.55 µM (active) and 3.16 µM (active) in [7]. Further, the Potency entry in assay [1] is “inactive”.
Regarding `CN(C)c1cc(CNCC(C)(C)C)c(O)c2c1C[C@H]1C[C@H]3[C@H](N(C)C)C(=O)C(C(N)=O)=C(O)[C@@]3(O)C(=O)C1=C2O`, the Potency entry in assay [5] was “inactive”. Also, the Potency in assay [6] is 178 µM (active); in assay [7] it was 158 µM (active).
Turning to `O=C(O)c1ccc(NC(=O)c2cn(-c3ccccc3)nc2-c2ccc(Br)cc2)cc1`, the values for the Potency in assay [6] and in [7] were 44.7 µM (active) and 35.5 µM (active), respectively.
Turning to `COc1ccc(S(=O)(=O)c2c(Nc3ccc(C)cc3)sc(C(=O)c3ccc4c(c3)OCO4)c2N)cc1`, in [8], the Potency entry was “inactive”.
Still for that read-out and setting: in the case of `COC(=O)c1ccc(C(=O)Nc2ccc(-c3nc4cc(NC(=O)c5ccc(C(=O)OC)cc5)ccc4o3)cc2)cc1` it was “inactive”; in that of `CCOc1ccccc1NC(=O)c1ccc2oc(=O)c(S(=O)(=O)c3ccc(F)cc3)cc2c1`, “inactive”.
As to `O=C(OCc1cc(=O)n2nc(C3CC3)sc2n1)c1ccc(NC(=O)c2ccccc2Cl)cc1`, the Potency entry in [6] and in [7] was “inactive” throughout.
`CC(Oc1ccccc1)C(=O)Nc1ccc(C(=O)OCc2cc(=O)n3nc(C(C)C)sc3n2)cc1` (stereo not given): the Potency entry in assay [8] is “inactive”.
With `CCOC(=O)c1ccc(CN(Cc2ccc(F)cc2)S(=O)(=O)c2ccc(F)c(C(=O)Nc3ccccc3C(F)(F)F)c2)cc1`, in assay [8], the Potency result was “inactive”.
Consider `Cc1csc2nc(COC(=O)c3ccccc3NC(=O)c3ccc(C(C)(C)C)cc3)cc(=O)n12`, for which the Potency entry in [8] was “inactive”.
The same measure, in the same setting: in the case of `CC(C)c1nn2c(=O)cc(COC(=O)c3ccccc3NC(=O)c3cccc(Cl)c3)nc2s1` it was “inactive”.
Regarding `O=C(O)c1nc2cc(Cl)c(Cl)cc2[nH]c1=O`, the Potency entry in assay [3] and in assay [8] was “inactive” in each case.
As to `O=C(O)Cc1cc(I)c(Oc2cc(I)c(O)c(I)c2)c(I)c1`, the Potency result in [3] is “inactive”.
With `CCOC(=O)c1c(-c2ccccc2)csc1NC(=O)c1cc(-c2ccc(Cl)cc2)on1`, the Potency result in [8] is “inactive”.
On the same count and under the same terms, under `O=C(Nc1ccccc1C(F)(F)F)c1ccc2oc(=O)c(S(=O)(=O)c3ccc(F)cc3)cc2c1` stands “inactive”.
Still for that read-out and setting: under `O=C(Nc1ccc(C(=O)OCc2cc(=O)n3c4c(sc3n2)CCCC4)cc1)c1ccccc1` stands “inactive”; under `CCCCc1nn2c(=O)cc(COC(=O)c3ccc(NC(=O)c4cccs4)cc3)nc2s1`, “inactive”.
Still for that read-out and setting: under `COc1ccc(S(=O)(=O)c2c(Nc3cccc(Cl)c3)sc(C(=O)c3ccccc3)c2N)cc1` stands “inactive”.
With `O=C(Nc1ccc(C(=O)OCc2cc(=O)n3nc(C4CC4)sc3n2)cc1)c1cccc(Cl)c1`, the Potency entry in [5], in assay [6] and in assay [7] was “inactive” each time.
For the compound `CCOC(=O)c1ccc(NC(=O)c2nc(SCc3ccc(F)cc3)ncc2Cl)cc1`, the Potency entry in assay [8] is “inactive”.
